From PubChem BioAssay (Tox21)
Results filed as inconclusive are left out. The source made the active and inactive calls. Calls come from the whole dose curve; as a rule, active = well fitted inhibition curve with a large enough effect in the signal ratio in the repeat runs, with a control signal flat; inconclusive = weak or mixed curves, or effect the other way; inactive = flat fitted curve, though single readings scatter; the % refers to the signal ratio.

These molecules were tested against D(2) dopamine receptor (Homo sapiens) (UniProt P14416) (assay: Dopamine D2 receptor (DRD2) small molecule antagonists, cell-based qHTS assay (AID 1963595)). Details: HEK293-DRD2 cAMP HTRF antagonist mode; series mostly up to 92.4 µM; activity change, negative = inhibition: at the top concentration.
Source text: National Center for Advancing Translational Sciences [NCATS]
Division of Preclinical Innovation [DPI]
U.S. Environmental Protection Agency [EPA]
National Institutes of Environmental Health Sciences [NIEHS]
National Toxicology Program [NTP]
U.S. Food and Drug Administration [FDA]
DRD2 is the D2 subtype of the dopamine receptor, which is coupled to Gi subtype of G protein-coupled receptor. This G protein-coupled receptor inhibits adenylyl cyclase activity. The DRD2-HEK293 cell line stably expressing D2 dopamine receptor can be used for screening agonists and antagonists of interactions between D2 and its ligands. The Hek293-DRD2 cAMP assay is based on HTRF technology. It measures changes of cAMP accumulation in response to Gi coupled GPCR activation or inhibition.
Tox21 Assay Protocol Summary:
DRD2-Hek293 cells were dispensed at 600 cells/3uL/well in 1536-well white plates using a Multidrop Dispenser. After the assay plates were incubated at a 37 C/5% CO2 incubator for 24 h, 1 uL of Ro20-1724 at final concentration of 0.1 mM was transferred to the assay plate by a Flying Reagent Dispenser. Following Ro20-1724 addition, 23 nL of compound dissolved in DMSO, positive controls or DMSO only was added to the assay plates via Wako pintool station. The assay plates were incubated at room temperature for 10 min. Next, 1 uL of mixture of NKH477 (final concentration at 200 nM) and quinpirole (final concentration at 12 nM) was added into the plates. After the assay plates were incubated at room temperature for an additional 30 min, 2.5 ul/well of cAMP-d2 and 2.5 ul/well of anti-cAMP-cryptate were added respectively into the assay plates using a Flying Reagent Dispenser. The plates were incubated at room temperature for 1 h. The fluorescence intensity in the plates was measured at 340 nm excitation and 665 & 620 nm emission by an Envision plate reader.
% is set by controls: 0 for no effect and ±100 for the full control effect.

Chain of D(2) dopamine receptor (Homo sapiens) (P14416 whole entry, looked up): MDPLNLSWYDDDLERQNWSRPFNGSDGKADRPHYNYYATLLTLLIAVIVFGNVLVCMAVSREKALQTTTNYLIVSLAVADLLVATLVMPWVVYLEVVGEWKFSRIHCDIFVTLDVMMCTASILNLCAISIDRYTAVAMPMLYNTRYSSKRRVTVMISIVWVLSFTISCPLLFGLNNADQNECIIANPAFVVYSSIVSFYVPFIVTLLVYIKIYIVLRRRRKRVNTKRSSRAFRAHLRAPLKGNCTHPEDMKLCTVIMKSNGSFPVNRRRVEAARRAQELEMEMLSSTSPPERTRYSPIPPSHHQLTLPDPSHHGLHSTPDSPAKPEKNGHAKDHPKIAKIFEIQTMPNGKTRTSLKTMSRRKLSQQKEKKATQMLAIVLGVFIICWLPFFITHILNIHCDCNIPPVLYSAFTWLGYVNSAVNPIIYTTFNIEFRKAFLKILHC

SMILES | activity change, negative = inhibition | Potency
Fc1c(F)c(F)c(Br)c(F)c1F | -13.9% (inactive) | 
CCOc1ccccc1C(N)=O |  | inactive
COc1cc(C(=S)N2CCOCC2)cc(OC)c1OC | 0.362% [at 42.5 µM] (inactive) | 
O=C(Nc1ccc([N+](=O)[O-])cc1)Nc1ccc([N+](=O)[O-])cc1 (tested in a mixture with another compound) | -0.0058% [at 42.5 µM] (inactive) | 
CCC(COC(=O)CCS)(COC(=O)CCS)COC(=O)CCS | -16.5% (inactive) | 
O=[N+]([O-])c1ccc(/C=C/c2ccc([N+](=O)[O-])cc2S(=O)(=O)O)c(S(=O)(=O)O)c1 | 0.163% (inactive) | 
C1CCSC1 | -6.27% (inactive) | 
CCCOC(=O)C(C)O (stereo not given) | -4% (inactive) | 
CC/C=C\CC1=C(C)CCC1=O | -10.1% (inactive) | 
COc1ccc(N=[N+]([O-])c2ccc(OC)cc2)cc1 | -0.625% (inactive) | 
COC(OC)C(C)c1ccccc1 (stereo not given) | 3.27% (inactive) | 
CC(C)(C)NC(=O)[C@@H]1CN(Cc2cccnc2)CCN1C[C@@H](O)C[C@@H](Cc1ccccc1)C(=O)N[C@H]1c2ccccc2C[C@H]1O |  | inactive
COc1ccccc1NC(=O)CC(C)=O |  | inactive
CC1(C)[C@H]2CC[C@]1(C)[C@H](O)C2 | 9.52% (inactive) | 
CC(C)(c1ccc(O)cc1)c1ccc(O)cc1 | 7.21% (inactive) | 
O=S(=O)(O)CCS |  | inactive
CCC(O)CO (stereo not given) | -0.302% (inactive) | 
C#CC(O)CCC (stereo not given) | 0.466% (inactive) | 
CC#N | -34.8% (inactive) | 
COCCOCCOCCOCCOC | -0.516% (inactive) | 

SMILES | activity change, negative = inhibition | Potency
CC(C)c1ccc(S(=O)(=O)O)cc1 |  | inactive
Cc1oncc1C(=O)Nc1ccc(C(F)(F)F)cc1 |  | inactive
O=C(O)CC(=O)O | 2.61% (inactive) | 
O=C1C(c2[nH]c3ccc(S(=O)(=O)O)cc3c2O)=Nc2ccc(S(=O)(=O)O)cc21 | 5.22% (inactive) | 
CCCCCCCCN(C)C | -0.0206% (inactive) | 
CCC(=O)OC(C)c1ccccc1 (stereo not given) | 9.81% (inactive) | 
COC(=O)/C=C(/C)N | 8.13% [at 42.5 µM] (inactive) | 
CCc1occc(=O)c1O | 1.43% (inactive) | 
Cc1cccc(Nc2ccccc2C(=O)O)c1C |  | inactive
CCCCCCCCCCCC[N+](C)(C)CCCS(=O)(=O)[O-] | -2.15% (inactive) | 
C=CC(C)(O)CC/C=C(\C)CC (stereo not given) | -0.247% (inactive) | 
Cc1cc(C)c(C(=O)O)c(C)c1 | -0.902% (inactive) | 
Cn1cnc2c1c(=O)[nH]c(=O)n2C |  | inactive
FC(F)(F)C(Cl)Br (stereo not given) |  | inactive
CC(C)CC=O | -3.16% (inactive) | 
COc1cc(S(N)(=O)=O)cc(C(=O)O)c1OC | 6.77% [at 42.5 µM] (inactive) | 
CCCCCC=O |  | inactive
O=C(O)CNC(=O)c1ccc(CO)o1 | 0.729% (inactive) | 
O=Cc1ccc(Cl)cc1 | 1.16% (inactive) | 
CC(=O)OCCOCCOCCOC(C)=O |  | inactive
